PubChem BioAssay AID652154 (Broad Institute, 2013)
About 4,200 (1.2%) of roughly 360,000 compounds were called active.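 The calls were made as follows: active = mean replicate inhibition at least 60% with every replicate also reaching 60%; inconclusive = only one of the two criteria is met; inactive = mean below 60% and not all replicates reaching 60%.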 The list comes from a sample in which actives are over-represented; it also holds similar structures and randomly drawn compounds.

experiment: PAX8 transcriptional activity inhibition in RMG-I – RMG-I cells, luciferase, single concentration, primary screen (AID 652154); details: RMG-I TPO-luciferase reporter, SteadyGlo, 24 h; at 12.6 µM; hits give high values;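 also: luciferase light reporting Pax8 driven TPO promoter activity; plate controls were median of neutral control wells for no effect and mitoxantrone controls for full effect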

| SMILES | inhibition |
| --- | --- |
| CCCN1C[C@@H](C)[C@@H](OC)CN(C)C(=O)c2ccc(NC(=O)c3ccc(F)cc3)cc2OC[C@@H]1C | -1.32% (inactive) |
| CCOc1cc(/C=N/NC(=O)CN2CCCCC2)ccc1O | 3.31% (inactive) |
| CC(=O)N1[C@@H](CO)[C@@H]2c3ccccc3N(S(=O)(=O)c3ccccc3)C[C@@H]21 | 7.26% (inactive) |
| O=C(C1CCC1)N1CCCCN2[C@H](CO)[C@H](c3ccc(-c4cccc(F)c4)cc3)[C@@H]2C1 | -30.2% (inactive) |
| COc1ccccc1NC(=O)N1CC(=O)N2[C@H](C1)[C@H](c1ccc(C#Cc3ccccc3)cc1)[C@@H]2CO | 61.7% (active) |
| Cc1ccc(Oc2cc(NC(=O)CCCn3nc(C)c([N+](=O)[O-])c3C)cc([N+](=O)[O-])c2)cc1 | 84.6% (active) |
| O=C(NCCN1CCOCC1)c1ccc2c(c1)N(Cc1cccc(Cl)c1)C(=O)c1ccccc1S2(=O)=O | -1.71% (inactive) |
| COc1ccccc1C1C2=C(COC2=O)Nc2cc3c(cc21)OCO3 (stereo not drawn) | 85.6% (active) |
| COc1cccc(-c2ccc3c(c2)[C@@H]2[C@@H](CCN2S(=O)(=O)C2=NC(C)C=N2)[C@@H](CO)N3C)c1 (stereo partly drawn) | 19.4% (inactive) |
| CCOCc1nnc(NC(=O)CCS(=O)(=O)Cc2ccccc2)s1 | 50.3% (inactive) |
| Cc1onc(NC(=O)c2ccc([N+](=O)[O-])o2)c1Br | 12.3% (inactive) |
| CC(=O)c1cccc(-c2cnc3c(NC=O)cc(-c4cccc(C(=O)N(C)C)c4)cn23)c1 | 12.7% (inactive) |
| Cc1ccc(S(=O)(=O)Nc2ccc3c(c2)C(=O)N([C@H](C)CO)C[C@H](C)[C@H](CN(C)S(=O)(=O)c2ccc(F)cc2)OCCCC[C@@H](C)O3)cc1 | -6.17% (inactive) |
| CCC(=O)N(C)C[C@H]1[C@H](c2ccc(C3=CCCCC3)cc2)[C@@H](CO)N1C(C)=O | -0.343% (inactive) |
| CCC1Oc2ccccc2N(CC(=O)NCCCN2CCN(CC)CC2)C1=O (stereo not drawn) | 5.58% (inactive) |
| O=C(C[C@H]1C[C@H]2c3cc(NC(=O)CC4CC4)ccc3O[C@H]2[C@H](CO)O1)NCc1ccccn1 | -23.5% (inactive) |
| Cc1ccc(-c2csc(NC(=O)C3=COCCO3)n2)cc1C | -109% (inactive) |
| Cc1ccc(C)c(OCC(=O)N2CCN(C(=O)c3ccco3)CC2)c1 | 64.3% (active) |
| C[C@@H]1CCCCO[C@@H](CN(C)Cc2ccc(C(=O)O)cc2)[C@H](C)CN([C@H](C)CO)C(=O)c2cc(NS(=O)(=O)c3cccs3)ccc2O1 | 0.438% (inactive) |
| C[C@@H]1CN([C@H](C)CO)C(=O)c2cc(NC(=O)Nc3ccc(F)cc3)ccc2O[C@@H](C)CCCCO[C@H]1CN(C)Cc1ccc(Cl)c(Cl)c1 | 77.5% (active) |
| C[C@@H]1CN([C@@H](C)CO)C(=O)c2cc(NS(=O)(=O)c3ccccc3)ccc2O[C@H]1CN(C)CC1CC1 | -3.75% (inactive) |
| O=C(CC1CC1)N1CC[C@@H]2[C@H](CO)Nc3ccc(-c4ccc(F)cc4)cc3[C@@H]21 | 14% (inactive) |
| O=C(C(=O)N1CCC(CNS(=O)(=O)Cc2ccccc2)CC1)c1cc2ccccc2o1 | 10% (inactive) |
| C[C@H](CO)N1C[C@H](C)[C@@H](CN(C)Cc2ccncc2)Oc2ccc(NS(=O)(=O)c3ccc(Cl)cc3)cc2CC1=O | 20.9% (inactive) |
| O=C1OCC2=C1C(c1ccc(Cl)cc1)c1cc3c(cc1O2)OCO3 (stereo not drawn) | 11% (inactive) |
| O=C(Cc1ccccc1)N1CC2(C1)[C@H](c1ccccc1)[C@@H](CO)N2C(=O)c1cccnc1 | -7.25% (inactive) |
| Cc1noc(C)c1NC(=O)Nc1ccc2c(c1)C(=O)N([C@@H](C)CO)C[C@@H](C)[C@@H](CN(C)CC1CCCCC1)O2 | -11.2% (inactive) |
| COc1ccc(S(=O)(=O)Nc2ccc3c(c2)C(=O)N([C@H](C)CO)C[C@@H](C)[C@H](CN(C)S(=O)(=O)c2ccc(Cl)cc2)OCCCC[C@@H](C)O3)cc1 | 55.8% (inactive) |
